Experimental data reported in PubChem BioAssay (NCI).
About 83,000 compounds went through this panel and 20% of them were active in at least one assay; those are over-represented in the sample as a whole.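 Note: values are percent growth. 100 is the growth of untreated cells, values between 100 and 0 indicate rising inhibition; between -100 and 0 indicates cell death.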 A number with no mark means an inactive call. Activity calls are given as the source filed them. The calls were made as follows: active = growth percent below 10; inactive = the rest.

How the values were obtained:
Assay in all cases: NCI-60 one-dose screen, 48 h (100 = growth as untreated, 0 = no growth, -100 = all killed)
Conditions in all cases: 10 µM unless noted
[1] = test system: HCT-15 colon
[2] = test system: HT29 colon
[3] = test system: SNB-75 CNS
[4] = test system: SNB-19 CNS
[5] = test system: U251 CNS
[6] = test system: PC-3 prostate
[7] = test system: SK-MEL-5 melanoma
[8] = test system: UACC-62 melanoma
[9] = test system: LOX IMVI melanoma
[10] = test system: SK-MEL-28 melanoma

| SMILES | growth [1] | growth [2] | growth [3] | growth [4] | growth [5] | growth [6] | growth [7] | growth [8] | growth [9] | growth [10] |
| --- | --- | --- | --- | --- | --- | --- | --- | --- | --- | --- |
| O=C(O)c1cn(C2CC2)c2cc(N3CCN(Cc4nnc(Nc5ccccc5)o4)CC3)c(F)cc2c1=O | 101% | 93.8% | 82.2% | 108% | 105% | 105% | 106% | 100% | 87.9% | 100% |
| Cn1c2ccccc2c2c(OC(=O)c3ccccc3)c3c(nc21)-c1ccccc1C3 | 105% | 92.1% | 90.8% | 105% | 107% | 87.3% | 96.6% | 92.5% | 88.3% | 111% |
| CCOC(=O)C1=C(C)n2nc(CC#N)c(C#N)c2NC1c1ccc(CC)cc1 (stereo not given) | 99.6% | 107% | 88.5% | 106% | 101% | 90.8% | 96.6% | 94.5% | 92.7% | 103% |
| Cc1ccc(C(=O)O)o1 | 112% | 92.4% | 90.7% | 112% | 98.3% | 90.2% | 102% | 107% | 100% | 108% |
| CC(=O)c1cc2c(N)c(C(=O)Nc3ccccn3)sc2nc1C | 82.8% | 85.5% | 75.1% | 82.4% | 77.7% | 99.3% | 64.5% | 57.8% | 91.6% | 82.1% |
| O=Cc1[nH]c(Sc2ccccc2)c2ccccc12 | 70.3% | 55.4% | 42.8% | 89.1% | 67.5% | 46.4% | 74% | 62.3% | 80.5% | 92.9% |
| C#C[C@@]1(O)[C@@H](CO)O[C@@H](n2cc(I)c3c(N)ncnc32)[C@@H]1O | 5.73% (active) | 2.8% (active) | -10.1% (active) | 8.06% (active) | -0.637% (active) | 4.04% (active) | -9.34% (active) | 4.29% (active) | -42.3% (active) | 43.2% |
| O=C(O)c1cn(C2CC2)c2cc(N3CCN(C(=O)CSc4nnc(-c5ccc(Cl)cc5)n4-c4ccccc4)CC3)c(F)cc2c1=O | 104% | 97.2% | 95.8% | 91.3% | 101% | 93.7% | 98.8% | 91.3% | 72.3% | 109% |
| C=C1C(=O)O[C@H]2[C@H]1CC/C(COC(=O)NCC(=O)Nc1ccc(OC)c(C(N)=O)c1O)=C\CC[C@@]1(C)O[C@@H]21 | 91.2% | 18.8% | 76.9% | 73.9% | 62.6% | 85.7% | 76.4% | 42.8% | 55.8% | 47.9% |
| Cc1nccc2c3ccc(OCc4cn(-c5ccc(Br)cc5)nn4)cc3n(CC(C)C)c12 | 36.4% | 4.32% (active) | 89.5% | 59.6% | 36.9% | 30.7% | 13.1% | 38.4% | 52.2% | 67.2% |
| N#CCNc1ccc(C(=O)O)cc1 | 105% | 101% | 103% | 102% | 95% | 94.3% | 101% | 107% | 98.5% | 118% |
| Cc1cccc(C)c1NC(=O)CN(CC(C)C)CC(O)COc1ccccc1 (stereo not given) | 90.7% | 85.5% | 86.6% | 108% | 99.7% | 86.3% | 95.5% | 83.9% | 95.3% | 109% |
| CC1(c2ccccc2Cl)NC(=O)NC1=O (stereo not given) | 99.2% | 97.9% | 88.1% | 97.8% | 96.7% | 91.2% | 101% | 95.5% | 97.5% | 105% |
| OCCNc1nc(NCCO)nc(Nc2ccc(C3=NN(c4cc(Cl)cc(Cl)c4)C(c4ccc(Cl)cc4)C3)cc2)n1 (stereo not given) | 5.12% (active) | -46% (active) | -6.43% (active) | 15.8% | -47.8% (active) | -12.1% (active) | 24.9% | 13.1% | -53.4% (active) | -55.8% (active) |
| Cc1c(Cl)cccc1NC(=O)c1sc2nc3c(cc2c1N)CCCCC3 | 30.1% | 9.15% (active) | 9.95% (active) | 34.2% | 24.2% | 37.9% | 45.8% | 39.6% | 41.8% | 72.6% |
| COc1ccc(-c2cc(-c3nnc(SCC(=O)Nc4ccc(C(C)=O)cc4)o3)c3ccccc3n2)cc1 | 23.3% | 38.9% | -5.55% (active) | 13.8% | -68.6% (active) | 6.81% (active) | 5.12% (active) | 25.8% | 4.15% (active) | 42.7% |
| C#CC[C@@H]1C[C@]2(C)[C@H]3CC[C@@H]4[C@H]5[C@H](C(=C)C)CC[C@]5(C(=O)O)CC[C@@]4(C)[C@]3(C)CC[C@H]2C(C)(C)[C@H]1O | 32% | 35.9% | -8.42% (active) | 56.8% | 26.3% | 4.77% (active) | 74.5% | 72.2% | 44.3% | 92% |
| C#Cc1ccccc1NC(=O)c1sc2nc3c(cc2c1N)CCCCCC3 | 70.2% | 36.3% | 39.2% | 76.5% | 23.4% | 77.4% | 89.6% | 91.8% | 22.8% | 91.1% |
| O=C(Nc1ccc2ncnc(Nc3ccc(F)c(Cl)c3)c2c1)c1ccccc1 | 52.1% | 79% | 28.5% | 76.8% | 42.8% | 72.7% | 86.5% | 92.2% | 63.9% | 97.5% |
| N#Cc1ccc(Oc2ccc3ccc(=O)oc3c2)cc1 | 98% | 114% | 97.2% | 89.3% | 91.7% | 94.5% | 103% | 88.3% | 93.4% | 107% |
| C=C(C)[C@@H]1CC[C@]2(C(=O)O)CC[C@]3(C)[C@H](CC[C@@H]4[C@@]5(C)C[C@@H](CC#Cc6ccccc6C)C(=O)C(C)(C)[C@@H]5CC[C@]43C)[C@@H]12 | 20.9% | 22.3% | 58.1% | 40% | 25.4% | 31.4% | 28.2% | 41.4% | 43.6% | 42.9% |
| COc1cc(NCC(=O)Nc2cc(Nc3ccc(C)cc3)ncn2)c(Cl)c(OC)c1Cl | 89.9% | 95.3% | 78.4% | 95.9% | 87.2% | 69.1% | 91.6% | 75.3% | 84.5% | 107% |
| CCOC(=O)c1cnn(-c2nc(-c3ccc(F)cc3)c(C#N)c(N3CCOCC3)n2)c1N | 101% | 92% | 82.2% | 95.1% | 95.3% | 95.1% | 96.6% | 90.8% | 106% | 111% |
| COc1cc(-c2csc(NC(=O)Nc3ccc(C(F)(F)F)cc3)n2)cc(OC)c1OC | 10.6% | 3.06% (active) | -12.1% (active) | 14.1% | 6.12% (active) | 3.3% (active) | -54.7% (active) | -0.579% (active) | 4.24% (active) | 16.3% |
| CCCCc1nc(Cl)c(C2CC(c3ccc(Cl)cc3)=NN2c2cc(Cl)cc(Cl)c2)[nH]1 (stereo not given) | 86.5% | 85.4% | 65.6% | 93% | 90.7% | 45.6% | 69.1% | 78.2% | 67.2% | 99.8% |
| COc1cc(C)ccc1Oc1nc(Nc2ccc(N3CCOCC3)cc2)ncc1N=Cc1cc(C(F)(F)F)cc(C(F)(F)F)c1 | 92% | 64.5% | 40.1% | 94.4% | 71.5% | 77.4% | 91% | 81% | 61.3% | 96.7% |
